Data: the supplement of paper PMC3334620
The full ranking holds about 33,000 sequences; the median of “E-score (-0.5 to 0.5)” is about -8e-05, and the highest 2% start at about 0.23. The sample as a whole holds a higher share of the highest values than the screen did.

target: T1, Nrg2 (UniProt P38082); assay: PBM E-score (8-mer binding enrichment) (E-score (-0.5 to 0.5)); higher = stronger / more preferred TF binding; conditions: protein concentration: 100 nM; construct: GST-full length
T1 sequence: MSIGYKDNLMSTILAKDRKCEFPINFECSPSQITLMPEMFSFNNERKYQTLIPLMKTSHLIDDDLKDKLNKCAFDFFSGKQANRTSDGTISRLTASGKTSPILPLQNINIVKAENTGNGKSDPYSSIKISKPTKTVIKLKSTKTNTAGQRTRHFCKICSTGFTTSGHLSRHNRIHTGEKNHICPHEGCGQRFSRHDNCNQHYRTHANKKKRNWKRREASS
How it was run: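 Universal all-10-mer Agilent arrays, fresh or stripped once, were converted to double-stranded form by primer extension. GST-tagged yeast transcription factors from PURExpress in vitro transcription/translation, full-length or DNA-binding domain only, were applied at about 100-200 nM and detected with fluorescent anti-GST. After masliner normalisation, the Universal PBM Analysis Suite scored each ungapped eight-base word together with its reverse complement by E-score.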

| Sequence | PBM E-score |
| --- | --- |
| TAATATTA | 0.322 |
| GTTTATTA | 0.194 |
| GGCGAGAA | 0.16 |
| GTATGGCA | 0.0816 |
| AAATATAT | 0.257 |
| GGGGCCCC | 0.267 |
| TCAATACA | 0.0827 |
| CAGATATG | 0.159 |
| GGGCCCAA | 0.244 |
| ATGTTCTC | -0.0462 |
| TCAGCTGA | 0.279 |
| AAGAATGT | 0.107 |
| AACAAAGT | 0.26 |
| ATTAATTA | 0.117 |
| CGGTCCAC | -0.222 |
| AGTGGCTG | 0.126 |
| GGCGACAA | -0.0104 |
| TGGTGAAA | -0.0676 |
| AGGCTTTG | -0.058 |
| ACATAATA | 0.295 |
| CCGCCCCG | 0.309 |
| GTTGATGA | 0.0639 |
| CGCCGTGC | 0.0708 |
| AGGACCCT | 0.369 |
| CTCTGGTA | -0.0435 |
| CGCTACAG | -0.103 |

| Sequence | PBM E-score |
| --- | --- |
| ATTTCGCC | 0.0633 |
| GACCAAGA | 0.0552 |
| CAGAGTAC | -0.112 |
| AAGGGGCG | -0.117 |
| ATATGGAT | 0.247 |
| TCCCTGCA | 0.25 |
| CATTAAAC | 0.0682 |
| CAAATGGA | -0.0362 |
| ACAGAGAC | 0.00483 |
| CGCCAAAA | 0.119 |
| ATGGGTGC | -0.0107 |
| CTGCGATC | 0.0398 |
| CTTTAGTA | -0.00347 |
| AAATAGAT | 0.27 |
| ACCATCGC | 0.139 |
| GGGCGACA | -0.132 |
| ACAGTGGT | 0.0526 |
| GCATTCCC | -0.0654 |
| ACAAGAGC | 0.0831 |
| CGTCCTTA | -0.0686 |
| TATCCACA | 0.131 |
| CGTCGAAA | 0.075 |
| CCAGGGAA | 0.0205 |
| AGGCAAGA | -0.0756 |
| CAACAGGG | 0.312 |
| GTATCGAC | 0.123 |

| Sequence | PBM E-score |
| --- | --- |
| TCGAAACA | 0.232 |
| CTCTGCAG | -0.0279 |
| AGGGACTC | -0.0325 |
| GACTGAGA | -0.102 |
| CGGTTTGC | -0.0375 |
| ACTAGTAA | 0.036 |
| CCTCTCCA | -0.343 |
| AAAGGAAA | 0.0754 |
| CCCCCCGC | -0.359 |
| ATTTTGAC | 0.232 |
| AAGTAAGG | 0.159 |
| CGAGATTC | 0.143 |
| GCAGCTGA | 0.0488 |
| GACAGTGA | 0.0197 |
| ATATATAA | 0.24 |
| AGCCTCGA | -0.0885 |
| ACTCGCCT | 0.063 |
| AGTTTGGG | 0.0374 |
| ATATTAAG | 0.0738 |
| CATATATA | 0.205 |
| ACCAGGGA | 0.122 |
| AGCAACTC | -0.0833 |
| CCCTGCAG | 0.26 |
| AGTATAAT | 0.257 |
| TAAGGACA | -0.0222 |
